High-throughput results from PubChem.
CYP2C9 activ = activators of human CYP2C9; P11712; recombinant CYP2C9, luciferin-H conversion, luminescence; stronger effect = higher value; factor 1 = untreated enzyme, 0 = blocked; activation factor at 5 µM; actives 1.4% (n = 96,000); AID 1024;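 active = activation factor of 2 or more for CYP2C9 at a 5 µM dose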;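 also: 0 = sulfaphenazole-blocked wells and 1 = vehicle-only wells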
PLAP act = human PLAP activation. actives 1.2% (n = 96,000). purified PLAP enzyme, luminescent substrate read-out; stronger effect = higher value. activation fold at 20 µM. AID 696; in the data active = activation fold above about 2
Target sequence (P05187 whole entry, looked up): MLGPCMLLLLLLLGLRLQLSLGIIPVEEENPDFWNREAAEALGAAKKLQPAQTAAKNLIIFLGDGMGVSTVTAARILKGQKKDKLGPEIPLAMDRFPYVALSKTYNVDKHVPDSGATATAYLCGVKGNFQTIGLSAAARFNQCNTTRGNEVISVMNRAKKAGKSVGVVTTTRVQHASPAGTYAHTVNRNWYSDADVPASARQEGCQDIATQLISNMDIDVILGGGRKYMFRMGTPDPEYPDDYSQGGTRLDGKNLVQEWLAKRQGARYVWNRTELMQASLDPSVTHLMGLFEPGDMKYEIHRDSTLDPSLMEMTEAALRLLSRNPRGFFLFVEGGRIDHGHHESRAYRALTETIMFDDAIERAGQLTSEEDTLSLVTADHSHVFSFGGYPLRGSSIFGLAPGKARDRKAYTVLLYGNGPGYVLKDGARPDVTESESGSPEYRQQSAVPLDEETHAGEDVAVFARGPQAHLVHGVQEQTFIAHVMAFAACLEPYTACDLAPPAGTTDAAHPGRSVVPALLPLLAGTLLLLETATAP
CYP2C19 inhib = human CYP2C19 inhibition; P33261; CYP2C19 Supersomes, luciferin-H EGE luminescence, 30 min; inhibition, % at 5 µM; actives 21% (n = 96,000); AID 778;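 active = CYP2C19 inhibition above a set limit at 5 µM in the primary screen, cut at about 50% in these data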;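 also: plate controls were negative control wells for no effect and 2.5 mM tranylcypromine positive control for full effect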
CYP2C9 inh = blocks human cytochrome P450 2C9; inhibition, % at 5 µM; actives 20% (n = 96,000); P11712; CYP2C9 Supersomes, luciferin-H conversion, luminescence;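 active = blocking of liver enzyme CYP2C9 beyond about 50% at 5 µM, limit read from the data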
CYP2C19 act = activators of human cytochrome P450 2C19; P33261; recombinant CYP2C19, luciferin-H EGE luminescence; stronger effect = higher value; 0 = fully inhibited enzyme, 1 = untreated enzyme; activation factor at 5 µM; 96,000 tested, under 10 active; AID 1025;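 active = activation factor of at least 2 at 5 µM in the primary screen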;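 also: 0 = wells with 2.5 mM tranylcypromine and 1 = vehicle-only wells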
* hit, by the source's call. Shown are actives, neighbours in structure and some others; about 31% of the full set was active somewhere.

SMILES	CYP2C9 activ	PLAP act	CYP2C19 inhib	CYP2C9 inh	CYP2C19 act
C/C(N)=C(/C#N)C(=O)COC(=O)CC12CC3CC(CC(C3)C1)C2	0.2	1	78*	81*	0.2
Cc1cc(S(=O)(=O)Nc2c(C)ccc3nsnc23)ccc1F	0.5	0.9	84*	51*	0.2
CCOC(=O)c1cnc(SCc2nc(N)nc(Nc3ccccc3)n2)nc1N	0.2	0.8	66*	84*	0.3
Cn1c(=O)[nH]c(=O)c2c1nc(NC1CCCCC1)n2CC(=O)NC1CCCCC1	1	0.8	-1	-2	1
N#CCCN1CCn2c1nc1ccccc12	1.2	1	12	-22	0.9
Cc1cc(=O)oc2cc(OCC(=O)Nc3nnc(C(C)C)s3)ccc12	0.9	1	-7	15	1.1
O=C(CNC(=O)c1ccccc1)NC1(C(=O)NC2CCCC2)CCCCC1	1	0.9	9	4	0.9
COc1ccc(OC)c(C(=O)CN2CCN(S(=O)(=O)c3ccc(Br)cc3)CC2)c1	0.4	1.6	83*	58*	0.2
O/N=C1\CCCc2oc3c(c21)CCCC3	1.1	1	-9	-9	1.1
COc1ccc(C(=O)N2CCC(C(=O)NCc3ccccn3)CC2)cc1	1.2	1	-12	-16	1.1
CCCCNS(=O)(=O)c1ccc(NS(=O)(=O)c2c(C)cc(C)cc2C)cc1	0	1.7	85*	98*	0.2
O=C(CN1C(=O)CSC1=O)Nc1ccc(C(=O)O)cc1	1.1	1.4	25	-6	0.8
O=C(Cn1c(-c2ccccc2)noc1=O)Nc1ccc(S(=O)(=O)N2CCOCC2)cc1	0.3	1	23	73*	0.8
CCCC(=O)OCC(=O)Nc1ccc(OC(F)F)cc1	0.5	0.9	59*	47	0.4
O=C(CSc1ncnc2nc[nH]c12)N1CCN(c2ccccc2)CC1	0.9	1.4	46	11	0.5
Cc1nc2cc(C(F)(F)F)ccc2n1C1CCN(C(=O)N2CCOCC2)CC1	0.7	1.8	9	27	0.9
CCOc1ccc(C(C)(C)C)cc1S(=O)(=O)N1CCOCC1	0.5	1.3	68*	50*	0.3
C=CCc1c(C)nn(CC(=O)O)c1-c1ccccc1	1	1.3	-5	0	1
O=C(Nc1cccnc1)c1cccs1	1.1	1	4	-8	1
O=C(NCc1ccco1)Nc1ccccc1Cl	1	0.8	47	3	0.5
CCCCOC(=O)CSc1n[nH]c(=O)[nH]c1=O	0.8	0.9	7	17	0.9
CCC1CCCCN1Cc1cc(OC)c(O)c([N+](=O)[O-])c1 (stereo not drawn)	1.1	0.9	-10	-7	1.1
Cc1cc(C)n(-c2nc(-n3nc(C)cc3C)c3c4c(sc3n2)COC(C)(C)C4)n1	0.6	1.5	72*	38	0.3
CC(C)(C)n1nc2c(c1NC(=O)COc1ccc(Cl)cc1)CSC2	0.1	1.6	67*	86*	0.3
COc1cc(/C=N/N(C)c2ccccc2)cc(Cl)c1O	0.4	0.9	52*	58*	0.5
SMILES	CYP2C9 activ	PLAP act	CYP2C19 inhib	CYP2C9 inh	CYP2C19 act
O=C(NCCNS(=O)(=O)c1cccc(C(F)(F)F)c1)c1cc(OCC(F)(F)F)ccc1OCC(F)(F)F	0.8	0.9	80*	16	0.2
CCC(CC)C1C(C#N)=C(N)Oc2cc(C)oc(=O)c21 (stereo not drawn)	0.3	1	96*	72*	0
Cc1cc(=O)[nH]c(SCC(=O)c2ccccc2)c1C#N	0.1	0.9	46	85*	0.5
COc1ccccc1-c1cc(C(=O)Nc2ccc(F)cc2F)no1	1.5	0.9	14	-49	0.9
COc1cc(O)oc1C=Nc1ccccc1	1	1.2	4	-2	1
COc1ccc(S(=O)(=O)n2nc(OC(=O)C3CCCCC3)cc2N)cc1	1.1	1.1	-15	-12	1.1
CCNC(=O)n1nccc1C(C)Oc1ccccc1 (stereo not drawn)	0.5	0.8	55*	46	0.5
C=C(C)c1cccc(C(C)(C)NC(=O)NCCCn2ccnc2)c1	0	1.3	98*	96*	0
